The values below come from PubChem BioAssay.

The structures appear in SMILES notation.

Assay [1] deals with Human papillomavirus type 1a protein E7 (residues 44-93). Briefly: HPV1a E7 fragment binders on microarrays, primary screen, biochemical, small-molecule microarray, residues 44-93, 635 nm fluorescence (AID 1108).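 Note: E7 fragment applied at 1 µg/mL in TBST for 1 h at 4 C; score combines spot fluorescence with its signal to noise ratio.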 The conditions noted are these: small-molecule microarray binding, fluorescence 635 nm; higher = more signal.
A short description of assay [2]: modulators of HCV replicon luciferase signal, primary screen, HCV replication inhibitor project, Huh7 cells, luciferase reporter (AID 1109).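 Note: huh7 hepatoma cells harbouring a luciferase neomycin HCV replicon reporter; luciferase luminescence as measure of HCV replicon replication; test concentration not given here.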 The conditions noted are these: 48 h, higher = more signal.
Assay [3] deals with Left-right determination factor 2 (Homo sapiens) (UniProt O00292). Briefly: LEFTY2 binders on small-molecule microarrays, primary screen, biochemical, small-molecule microarray, 635 nm fluorescence scan (AID 1110). The conditions noted are these: LEFTY2 binding, higher = more signal.
In assay [4] the target is Calmodulin-1 (Homo sapiens) (UniProt P0DP23). The assay can be described thus: CALM1 binders on microarrays, EGTA buffer, profiling panel, biochemical, small-molecule microarray, Cy5-labelled CALM1 (AID 1111).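 Note: labelled calmodulin applied in Tris saline Tween buffer holding calcium plus EGTA and DTT.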 The conditions noted are these: Cy5-CALM1 binding fluorescence, higher = more signal.
Assay [5] shares this target. Briefly: calcium-bound CALM1 binders on microarrays, profiling panel, artefact control for SMM control-protein annotation, biochemical, small-molecule microarray, Cy5-labelled CALM1, plus calcium (AID 1112).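 Note: score merges spot fluorescence with signal to noise from triplicate slides.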 Conditions: Cy5-CALM1 binding fluorescence, higher = more signal.
Assay [6] is described as follows: small-molecule microarray binders of probe aWnt5a, primary screen, biochemical, biotinylated probe, 635/667 nm fluorescence (AID 1113).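 Note: score merges 667 nm fluorescence intensity with signal-to-noise per printed feature.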 The conditions noted are these: higher = more signal.
A short description of assay [7]: small-molecule microarray binders of probe aShh, primary screen, biochemical, biotinylated probe, 635/667 nm fluorescence (AID 1114).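 Note: probe is biotin-labelled aShh protein from a stem cell growth factor screen; measures binding of labelled protein to compounds printed on the slide; score merges feature fluorescence at 667 nm with signal-to-noise.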 The conditions noted are these: higher = more signal.
Assay [8] can be described thus: small-molecule microarray binders of probe aNog, primary screen, biochemical, biotinylated probe, 635/667 nm fluorescence (AID 1115).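 Note: probe is biotinylated aNog protein used at 0.15 µg/mL for 1 h at 4 C; z-score combines 667 nm fluorescence of each spot with its signal to noise.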 Conditions: higher = more signal.
The target in assay [9] is Torsin-1A-interacting protein 1 (Homo sapiens) (UniProt Q5JTV8). Briefly: LAP1 binders from COS7 cell lysate, primary screen, small-molecule microarray, 635/667 nm fluorescence (AID 1116). Conditions: COS7-hLAP1 lysate binding, 635 nm fluorescence, higher = more signal.
Assay [10] concerns the target Alpha-bungarotoxin (Bungarus multicinctus) (UniProt P60615). The assay can be described thus: alpha-bungarotoxin binders on microarray, profiling panel, artefact control for SMM control protein annotation, biochemical, small-molecule microarray, Alexa647 label, 635/667 nm fluorescence (AID 1117). Conditions: alpha-BTX-A647 binding fluorescence, higher = more signal.

Sequence of Torsin-1A-interacting protein 1 (Homo sapiens) (Q5JTV8 whole entry, looked up): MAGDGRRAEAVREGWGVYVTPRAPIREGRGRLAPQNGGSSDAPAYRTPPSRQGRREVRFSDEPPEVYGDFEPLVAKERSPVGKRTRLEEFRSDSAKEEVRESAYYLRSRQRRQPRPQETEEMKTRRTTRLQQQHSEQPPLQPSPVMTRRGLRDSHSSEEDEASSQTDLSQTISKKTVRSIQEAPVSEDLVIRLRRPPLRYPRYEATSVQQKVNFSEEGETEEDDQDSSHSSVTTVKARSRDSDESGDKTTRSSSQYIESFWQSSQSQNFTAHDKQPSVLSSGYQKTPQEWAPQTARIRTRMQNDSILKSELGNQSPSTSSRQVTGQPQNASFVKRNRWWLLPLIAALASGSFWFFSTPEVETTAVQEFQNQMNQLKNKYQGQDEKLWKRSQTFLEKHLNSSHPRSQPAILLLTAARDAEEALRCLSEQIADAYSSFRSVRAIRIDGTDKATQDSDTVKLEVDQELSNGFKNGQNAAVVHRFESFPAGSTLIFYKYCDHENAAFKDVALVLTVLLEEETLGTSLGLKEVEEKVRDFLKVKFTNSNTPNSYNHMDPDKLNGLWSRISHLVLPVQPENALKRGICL
Sequence of Left-right determination factor 2 (Homo sapiens) (O00292 whole entry, looked up): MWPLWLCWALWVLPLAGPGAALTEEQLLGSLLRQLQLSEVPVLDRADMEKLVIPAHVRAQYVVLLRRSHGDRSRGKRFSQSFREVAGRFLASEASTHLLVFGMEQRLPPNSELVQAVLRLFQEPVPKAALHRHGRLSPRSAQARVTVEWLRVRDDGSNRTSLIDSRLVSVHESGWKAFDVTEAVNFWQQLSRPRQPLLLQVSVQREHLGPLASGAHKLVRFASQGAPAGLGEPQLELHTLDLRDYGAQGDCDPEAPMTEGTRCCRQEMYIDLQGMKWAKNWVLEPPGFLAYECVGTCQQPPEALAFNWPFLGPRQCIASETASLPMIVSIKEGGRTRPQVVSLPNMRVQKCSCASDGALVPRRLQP
Sequence of Alpha-bungarotoxin (Bungarus multicinctus) (P60615 whole entry, looked up): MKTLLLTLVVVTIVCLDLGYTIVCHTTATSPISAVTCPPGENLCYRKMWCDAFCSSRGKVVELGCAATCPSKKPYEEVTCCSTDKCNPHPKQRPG

`O=C(N1CCCCC1)[C@@]1(Cc2ccccc2)COC(c2ccc(OCCCO)cc2)=N1`: the composite z-score in assay [1] is 0.242; in assay [3], -0.462; in assay [4] it was 2.02; in assay [5], 1.23; in assay [6], 0.113; in assay [7], 0.253. Also, the composite z-score in assay [8] was 0.293; in assay [9], 0.996; in [10], 1.83. Also, the z-score in [2] was -1.98.

Turning to `COc1ccc(C(O)C2C=CC3C(=O)N(C)C(=O)C3N2N2CCCCC2)cc1` (stereo not given), the composite z-score in assay [1] was found to be 0.069; in [3], 0.108; in [4] it was 0.204; in assay [5], 0.3; in [6], 0.1; in [7], 0.457. In addition, the values for the composite z-score in assay [8], in [9] and in assay [10] were 1.07, 2.36 and 0.55, respectively. Also, the z-score in [2] stood at 0.633.

Consider `CCOC(=O)[C@H]1C/C=C/C[C@H](C(=O)OCC)C(=O)O[C@H]2[C@@H](OC)O[C@H](CO)[C@@H](OC(=O)Nc3ccc(OC)cc3)[C@@H]2OC1=O`, for which the composite z-score in [1] is 0.89; in [3], 0.721; in [4], 0.433; in [5], 0.118; in [6], 0.0395; in assay [7], -0.0146. The composite z-score in assay [8] is 0.206; in [9], 0.753; in [10], 1.09. The same compound registered a z-score in assay [2] of -2.82.

Take `CC=CC(O)C1C=CC2C(=O)N(c3ccccc3)C(=O)C2N1Nc1ccc([N+](=O)[O-])cc1` (stereo not given): the composite z-score in assay [1] was 1.21; in assay [3] it was 0.382; in assay [4], -0.107; in assay [5], -0.654; in assay [6], -0.0685; in [7], 0.0469. The composite z-score was -0.124 in assay [8], 0.643 in assay [9] and 0.529 in [10]. This compound gave a z-score in assay [2] of 0.0112.

For `COc1ccccc1CN1C(=O)c2ccccc2[C@@H](C(=O)NC(C)C)[C@@H]1c1ccc(CO)cc1`, the composite z-score is 0.636 in assay [1]; 0.4 in [3]; 0.301 in [4]; -0.508 in assay [5]; 0.236 in assay [6]; 0.14 in assay [7]. In addition, the composite z-score in assay [8] was -0.637; in [9] it was 0.902; in assay [10] it was 1.06. The same compound showed a z-score in [2] of -0.861.

Regarding `CC(C)NC(=O)[C@@]1(C)c2ccccc2C(=O)N(C(C)C)[C@H]1c1ccc(CO)cc1`, the composite z-score in assay [1] was -0.609; in assay [3] it was -3.05; in [4], -0.614; in assay [5] it was -0.0732; in [6], -0.296; in assay [7], -0.154. The figures for the composite z-score in [8], in assay [9] and in [10] were -0.435, -1.97 and -0.43, respectively. The z-score in assay [2] was -0.593.

`CC(=O)n1cc(C(O)C2C=CC3C(=O)N(Cc4ccccc4)C(=O)C3N2n2cnnc2)c2ccccc21` (stereo not given): the composite z-score in assay [1] is -0.179; in assay [3], 0.0796; in assay [4], 0.416; in [5], -0.568; in assay [6], -0.0721; in assay [7], -0.0626. Besides, the composite z-score in [8] is -0.305; in [9], 0.463; in [10], 1.09. For the same compound, the z-score in assay [2] is -1.49.

Take `C=C(COC)/C(=C/C[C@@H](OC(=O)c1ccncc1)c1ccc(OCCO)cc1)c1cnc2ccccc2c1`: the composite z-score in assay [1] was 1.3; in assay [3], 1.12; in assay [4] it was 0.695; in [5], -0.604; in assay [6] it was 0.0151; in assay [7] it was -0.167. For the same compound, the composite z-score was found to be 0.827 in assay [8], 1.66 in assay [9] and 1.5 in assay [10]. The compound further displayed a z-score in assay [2] of -1.59.

As for `Cc1ccc(S[C@]2(C(=O)NCc3ccccc3)CC(=O)N(C(C)C)[C@@H]2c2ccc(CO)cc2I)cc1`, the composite z-score is 1.34 in assay [1]; -1.26 in assay [3]; 0.436 in assay [4]; 0.475 in assay [5]; -0.243 in assay [6]; -0.229 in assay [7]. The results for the composite z-score in assay [8], in [9] and in assay [10] were 0.962, 0.877 and -0.613, respectively. In addition, the z-score in assay [2] is -1.52.

Regarding `O=C(CS)NCCCCCCNC(=O)[C@@H]1C[C@@H]2C(=O)N3CCC[C@H]3C(=O)N2[C@@H]1c1cccc(OCCO)c1`, the composite z-score is 1.41 in [1]; 0.289 in assay [3]; 1.49 in assay [4]; 0.36 in [5]; 0.206 in [6]; -0.0866 in assay [7]. Moreover, the composite z-score in [8] was 0.0482; in assay [9] it was 1.41; in assay [10], 2.16. In assay [2], this compound returned a z-score of 0.0871.

Regarding `COC(=O)[C@@]1(Cc2ccc(OC)cc2)[C@H]2c3cc(C(=O)N(C)C)n(CCc4c[nH]c5ccc(O)cc45)c3C[C@H]2CN1C(=O)c1ccccc1`, the composite z-score is 1.06 in assay [1]; -0.217 in assay [3]; 1.83 in assay [4]; 1.25 in [5]; -0.0196 in assay [6]; 0.488 in [7]. The composite z-score in assay [8] is 2.27; in assay [9] it was 1.3; in [10] it was 1.28. For the same compound, in assay [2], the z-score is -0.0903.

With `CCC[C@@H]1C[C@@]1(CCC)[C@@H](NP(=O)(c1ccccc1)c1ccccc1)c1ccc(Cl)cc1`, the composite z-score in [1] is -0.213; in [3] it was -0.427; in [4] it was -0.915; in assay [5] it was -1.31; in assay [6] it was -0.127; in assay [7], 1.44. Moreover, the composite z-score in [8] was -0.532; in assay [9], -0.357; in [10], -0.846. This compound also yielded a z-score in assay [2] of -1.62.

Turning to `COc1cc2c(cc1OC)CN(C(=O)[C@H]1[C@@H]3C(=O)O[C@@H](c4ccccc4)[C@@H](c4ccccc4)N3[C@@H](c3ccc(OCCO)cc3)[C@]13C(=O)Nc1ccc(C#CC4(O)CCCCCC4)cc13)CC2`, the composite z-score in assay [1] was 1.43; in assay [3], 1.15; in assay [4] it was 0.91; in assay [5], 0.765; in assay [6], -0.236; in [7] it was -0.882. Moreover, the composite z-score in assay [8] amounted to 1.72; in [9], 0.964; in [10], 0.691. The compound further gave a z-score in assay [2] of -1.33.

For the compound `CC(CO)N1C(=O)[C@@H]2C3C(=O)OCCC/C=C\[C@H]3OC23C=CCN(Cn2nnc4ccccc42)C(=O)[C@@H]13` (stereo not given in full), the composite z-score in assay [1] is -1.01; in assay [3] it was -0.214; in assay [4], -0.45; in assay [5] it was -0.205; in [6], -0.152; in assay [7] it was -0.0553. Moreover, the composite z-score was -0.196 in assay [8], -0.718 in [9] and -0.559 in assay [10]. In addition, in assay [2], the z-score was -0.456.

`Cc1ccc(S[C@]2(C(=O)NCC(F)(F)F)CC(=O)N(Cc3ccccc3)[C@@H]2c2ccc(CO)cc2)cc1`: the composite z-score in assay [1] is -0.341; in [3] it was -1.73; in assay [4], -0.23; in [5], 0.526; in assay [6], -0.169; in [7] it was -0.268. In addition, the results for the composite z-score in assay [8], in assay [9] and in [10] were -0.186, 0.122 and -0.0421, respectively. In assay [2], this compound displayed a z-score of -1.54.

Turning to `COc1ccc(NC(=O)O[C@H]2[C@H](OC(=O)Nc3ccc4c(c3)OCO4)[C@@H](OC(=O)Nc3ccc4c(c3)OCO4)[C@@H](OC)O[C@@H]2CO)cc1`, the composite z-score in assay [1] was 1.38; in assay [3] it was 0.0093; in assay [4], 1.88; in assay [5], -0.56; in assay [6], -0.0478; in assay [7], 0.365. For the same compound, the composite z-score worked out at 0.966 in assay [8], 1.29 in assay [9] and 0.663 in assay [10]. This compound displayed a z-score in assay [2] of -0.802.

For the compound `O=C1OCC=C[C@H]2OC34C=CCN(c5ccc(Cl)cc5)C(=O)[C@H]3N(CCCCCO)C(=O)[C@@H]4[C@@H]12` (stereo not given in full), the composite z-score in assay [1] is -0.932; in assay [3], -1.92; in [4], -0.501; in assay [5] it was 0.0666; in assay [6] it was -0.172; in assay [7], 0.0121. For the same compound, the composite z-score in assay [8] is 0.347; in [9], 0.0462; in assay [10], -1.64. Moreover, in [2], the z-score is -0.621.
